High-throughput results as filed in PubChem.
Only some compounds are listed: those with a hit (about 12% of all), similar ones and a draw of the others.
Lmaj promast = inhibitors of Leishmania major promastigote growth; actives 9% (n = 200,000); Leishmania major promastigotes, resazurin fluorescence viability; inhibition, % at 10 µM; AID 1063; in the data active = inhibition above about 50%;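 note: promastigotes grown with compound for 44 hours at 28 °C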
KCC2 mod = modulators of human KCC2 chloride dependent transport. Q9H2X9. KCC2 cells, thallium flux FluoZin-2 fluorescence. B-score of Tl+ flux slope (higher = more flux/activation; lower = inhibition) at 10 µM. actives 2.2% (n = 190,000);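 active = thallium flux slope and its plate-corrected score both differing from the plate sample mean at a set confidence after two filtering rounds, in either direction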;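 note: slope of fluorescence scaled to starting intensity during 10 to 20 s after thallium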
Target sequence (Q9H2X9 whole entry, looked up): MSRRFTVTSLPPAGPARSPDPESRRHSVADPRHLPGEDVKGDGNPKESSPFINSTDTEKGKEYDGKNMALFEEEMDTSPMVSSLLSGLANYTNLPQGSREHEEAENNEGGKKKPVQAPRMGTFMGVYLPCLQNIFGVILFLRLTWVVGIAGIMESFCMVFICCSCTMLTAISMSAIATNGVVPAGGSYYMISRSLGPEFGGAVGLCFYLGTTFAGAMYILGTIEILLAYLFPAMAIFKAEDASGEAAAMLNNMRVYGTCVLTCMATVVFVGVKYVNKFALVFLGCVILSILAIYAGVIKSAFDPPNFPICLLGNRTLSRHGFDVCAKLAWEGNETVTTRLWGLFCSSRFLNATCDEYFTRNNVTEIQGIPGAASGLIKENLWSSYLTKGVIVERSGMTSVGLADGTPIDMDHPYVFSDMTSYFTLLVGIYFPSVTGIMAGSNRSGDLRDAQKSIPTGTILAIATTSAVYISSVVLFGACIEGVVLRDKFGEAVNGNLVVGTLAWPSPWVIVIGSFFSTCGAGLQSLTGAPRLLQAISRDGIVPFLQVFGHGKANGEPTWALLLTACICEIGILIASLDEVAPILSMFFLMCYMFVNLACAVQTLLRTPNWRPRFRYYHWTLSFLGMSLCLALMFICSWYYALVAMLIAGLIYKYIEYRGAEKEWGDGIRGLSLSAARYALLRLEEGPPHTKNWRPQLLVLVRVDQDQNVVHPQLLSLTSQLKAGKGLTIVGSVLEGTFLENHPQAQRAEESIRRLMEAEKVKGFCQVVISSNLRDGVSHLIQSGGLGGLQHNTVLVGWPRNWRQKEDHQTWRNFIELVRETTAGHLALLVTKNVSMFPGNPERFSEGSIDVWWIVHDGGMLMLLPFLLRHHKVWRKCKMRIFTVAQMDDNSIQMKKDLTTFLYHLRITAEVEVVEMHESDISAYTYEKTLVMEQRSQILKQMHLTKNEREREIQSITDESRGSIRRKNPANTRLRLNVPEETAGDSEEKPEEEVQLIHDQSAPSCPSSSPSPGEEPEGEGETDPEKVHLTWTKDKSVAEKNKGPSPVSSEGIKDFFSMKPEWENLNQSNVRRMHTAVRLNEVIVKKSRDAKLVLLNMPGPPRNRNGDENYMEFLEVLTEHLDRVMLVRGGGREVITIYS
WT yeast gro inh = growth inhibition of WT yeast, mitochondrial fusion screen | actives 2.1% (n = 190,000) | mitochondrial fusion phenotypic screen, WT strain | AID 1362 | inhibition, % at 10 µM; in the data active = inhibition above about 58%; tested in S. cerevisiae
ROMK primary = modulates human ROMK potassium channel activity; AID 1918; actives 2% (n = 130,000); Tet-inducible ROMK, thallium flux fluorescence; actives lie on both sides; B-score at 10 µM; P48048;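 active = signal ratio slope over the read window, or its plate-corrected B-score, at least 3 SD from the plate mean, either direction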;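 note: B-score of the F/F0 ratio slope over 7 to 12 s after thallium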
m-calpain inh = calpain II (pig) inhibition; purified calpain II, fluorogenic peptide substrate, 30 min; inhibition, % at 16 µM; actives 0.37% (n = 220,000);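 active = inhibition above about 50%, limit read from the data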
Each line names hits and unclear results; the compound was inactive in the other large screens.

Cc1ccc(OCc2nnc(SCc3ccc(C#N)cc3)n2-c2ccc(C)cc2)cc1	Lmaj promast 100
O=C(CNC(=S)N(Cc1ccccc1)Cc1ccccc1F)NCCc1ccccc1	WT yeast gro inh 64
O=C(NC(=S)Nc1ccc(CN2CCOCC2)cc1)c1ccc(-c2ccc(Cl)cc2)o1	none (no result: Lmaj promast, WT yeast gro inh, ROMK primary)
COc1cccc(NC(=O)N(C2CCCCC2)C(C)c2cccs2)c1 (stereo not drawn)	none (no result: ROMK primary)
CN1C2C=C3C(C#N)=C(N)C(C#N)(C#N)[C@H](c4c(F)cccc4F)[C@H]3C1CC2 (stereo partly drawn)	none (no result: ROMK primary)
O=C(Nc1cc(Cl)ccc1Cl)C1CC(=O)N(c2ccc(Br)cc2)C1 (stereo not drawn)	none
O=C(Nc1ccc2c(c1)OCO2)N1CCN(C/C=C/c2ccccc2)CC1	Lmaj promast 74 (no result: KCC2 mod, ROMK primary)
COc1cccc(-c2nnc(SCc3ccc(C#N)cc3)n2Cc2ccco2)c1	none (no result: KCC2 mod)
Cc1ccc(SCCC(=O)OCC(=O)Nc2ccc(S(N)(=O)=O)cc2)cc1	none (no result: Lmaj promast, WT yeast gro inh, ROMK primary)
O=C(COC(=O)c1ccccc1[N+](=O)[O-])c1ccc(C2CCCCC2)cc1	WT yeast gro inh 60 (no result: ROMK primary)
Cc1[nH]n(-c2ccccc2)c(=O)c1S(=O)(=O)c1ccccc1	none (no result: KCC2 mod)
CCOC(=O)Cc1csc(SCc2nc3ccccc3c(=O)[nH]2)n1	none
O=C(CSCc1ccccc1Cl)N1CCN(c2ccccn2)CC1	Lmaj promast 60
COc1ccc(N2CCN(C(=O)c3cc4c(-c5cccc(OC)c5)nn(C)c4s3)CC2)cc1	Lmaj promast 62 (no result: ROMK primary)
OC(CSc1ccc(F)cc1)CN1CCN(c2ccccc2)CC1 (stereo not drawn)	Lmaj promast 68
CCN(CC)CCNC(=O)c1cc2c(-c3ccc(Cl)cc3)nn(C)c2s1	Lmaj promast 100 (no result: KCC2 mod, ROMK primary)
Cc1ccc(-n2[nH]c(C)c(C=Nc3ccc(S(=O)(=O)N4CCOCC4)cc3)c2=O)c(C)c1	Lmaj promast 52
CCOC(=O)C1CCN(C(c2cc3c(C)ccc(C)c3[nH]c2=O)c2nnnn2C2CCCCC2)CC1 (stereo not drawn)	Lmaj promast 99 (no result: KCC2 mod)
O=C(N/N=C/c1ccncc1)c1ccc(NS(=O)(=O)c2cccs2)cc1	none
CCOC(=O)N1CCN(C(=O)COc2cccc3c2CCN(Cc2ccccc2F)C3=O)CC1	Lmaj promast 66
CN(C)c1ncc(S(=O)(=O)c2ccc(Cl)cc2)c(-c2ccc(Cl)cc2Cl)n1	WT yeast gro inh 66.4 (no result: ROMK primary)
Cc1ccc2nc(Cl)c(C3CC(c4cccs4)=NN3C(=O)CCCC(=O)O)cc2c1 (stereo not drawn)	Lmaj promast 57 (no result: ROMK primary)
CCOc1ccc(NC(=O)NC23CC4CC(CC(C4)C2)C3)cc1	none
CN(Cc1ccccc1F)c1nc(-c2cccs2)nc2ccccc12	Lmaj promast 79.2
Cc1nnsc1C(=O)N1CCN(c2cc(C(F)(F)F)ccn2)CC1	none (no result: Lmaj promast, WT yeast gro inh, ROMK primary)
CC1Cc2ccccc2N1C1=CC(=O)CCC1 (stereo not drawn)	Lmaj promast 98
COCC(=O)/C=C1\Sc2ccccc2N1C	none (no result: ROMK primary)
COCCn1nnnc1C(c1cccs1)N1CCCC(C)C1 (stereo not drawn)	none (no result: KCC2 mod)
Cc1cc(CN2CCN(CCC#N)CC2)c(O)c(C2(C)CCCCC2)c1	WT yeast gro inh 83.6 (no result: ROMK primary)
Cc1cccc(NC(=S)NC2CC3CCCC(C2)N3Cc2cccs2)c1C (stereo not drawn)	Lmaj promast 85 (no result: ROMK primary)
COc1ccc(-c2csc3nc(-c4ccccc4)oc(=O)c23)cc1OC	none
Cc1ccc(C)c(N2C(=O)c3ccc(C(=O)OCC(=O)c4c(N)n(C)c(=O)n(C)c4=O)cc3C2=O)c1	Lmaj promast 51 (no result: ROMK primary)
COCCCn1c2nc3ccccc3nc2c2c(=O)n(Cc3ccc(Cl)cc3)cnc21	none (no result: WT yeast gro inh)
COc1ccc(N/C=C\C(=O)c2ccc3c(c2)OCO3)cc1	none
CCOc1cccc(CNc2ccc(O)cc2)c1OCc1ccc(Cl)cc1	Lmaj promast 100 (no result: ROMK primary)
O=C(c1ccco1)N1CCN(C(c2ccccc2Cl)c2nnnn2Cc2cccs2)CC1 (stereo not drawn)	Lmaj promast 53.0
CC1(C)CC(=O)C2=C(C1)NC1=C(C(=O)c3ccccc31)C2c1ccccc1 (stereo not drawn)	Lmaj promast 88.6 (no result: ROMK primary)
COc1ccc(CNCCC(c2ccc(F)cc2)c2ccc(OC(C)C)cc2)cc1OC (stereo not drawn)	none (no result: Lmaj promast, WT yeast gro inh, ROMK primary)
CCC(C)NCCCCOc1ccc(Br)cc1 (stereo not drawn)	Lmaj promast 94 (no result: ROMK primary)
Cc1ccc(N2C(SCC(=O)O)=NC(=Nc3cccc(C)c3)C23CCCC3)cc1	none
O=C(CSc1nnc(-c2cnccn2)n1Cc1ccco1)c1ccccc1	WT yeast gro inh 99 (no result: ROMK primary)
CCOC(=O)N1CCc2c(sc(NC(=O)c3ccc(Cl)s3)c2C(N)=O)C1	Lmaj promast 82 (no result: ROMK primary)
CCc1ccc(OCCOCC(O)CNC(C)CC)cc1 (stereo not drawn)	none
CC(=O)NCc1ccc(C(=O)CCl)s1	Lmaj promast 100.4
O=C(CCc1nnc(-c2ccccc2)o1)NCc1c(F)cccc1F	none
CCn1c(=O)c(=O)[nH]c2cc(C(=O)NCC3CCCCC3)ccc21	Lmaj promast 68 (no result: ROMK primary)
CCCCCCCCCC(=O)N/N=C(\C)c1cccnc1	none
c1ccc(COc2ccc(OCCN3CCCC3)cc2)cc1	Lmaj promast 100
CCOCCCNC(=O)c1cc2c(-c3ccc(Cl)cc3)nn(C)c2s1	none (no result: KCC2 mod, ROMK primary)
CCOC(=O)CN(C(=O)CSc1nnc(Cc2ccccc2)n1-c1ccc(C)cc1)c1ccccc1	Lmaj promast 99 (no result: KCC2 mod, ROMK primary)
C[C@@H]1CC[C@]2(O[C@@H](CCO)C[C@@H](O)[C@@H]2O)O1	none (no result: Lmaj promast, WT yeast gro inh, ROMK primary)
Cc1ccc(S(=O)(=O)NCc2ccc(C(=O)NCCN(Cc3ccccc3)C(C)C)cc2)cc1	Lmaj promast 67.4
CCN1CCN(c2cc(C)c3cc(NC(=S)NCCCN4CCc5ccccc5C4)ccc3n2)CC1	Lmaj promast 100.2
COc1ccc(OC)c(-c2c(C#N)c(N)nc3c2c(=O)nc2sccn23)c1	none
CC(=NC(C)C)C1=C(O)C(C)OC1=O (stereo not drawn)	Lmaj promast 75
CCOCCN1CCN(c2c(CC)c(C)nc3cc(-c4cc(OC)cc(OC)c4)nn23)CC1	Lmaj promast 72
N#CCSc1nnc(COc2cccc3ccccc23)n1-c1ccccc1	none (no result: KCC2 mod)
COC(=O)C1=C(C)N(c2cc(C)cc(C)c2)/C(=C/c2ccc(O)cc2)C1=O	Lmaj promast 99 (no result: KCC2 mod)
Cc1ccc2nc(Cl)c3cc(C(=O)NCCCN4CCCC4)sc3c2c1	Lmaj promast 100.7 (no result: ROMK primary)
CC(C)C(c1nnnn1CC1CCCO1)N1CCN(Cc2ccc3c(c2)OCO3)CC1 (stereo not drawn)	Lmaj promast 83
CN(CCC#N)C(=O)CC1(Cc2ccccc2)CCOC(C)(C)C1 (stereo not drawn)	none (no result: Lmaj promast, WT yeast gro inh, ROMK primary)
CC(=O)Nc1ccc(S(=O)(=O)Nc2nnc(CC(C)(C)C)s2)cc1	none
Cc1cc(C)cc(-n2c(C)cc(/C=N/NC(=O)CN(c3c(C)cccc3C)S(C)(=O)=O)c2C)c1	WT yeast gro inh 60
Cc1cccc(C(=O)Oc2ccccc2/C=N/NC(=O)c2ccc(NC(=O)C(C)(C)C)cc2)c1	none
Cc1cc(Cl)ccc1N1C(=O)CC(NNC(=O)c2cccnc2)C1=O (stereo not drawn)	none
Cc1ccc2cc3cc(C(=O)NCCCN4CCc5ccccc5C4)oc3nc2c1	Lmaj promast 97.3 (no result: ROMK primary)
COc1ccc2c(c1)C=C(C(=O)OCc1cccnc1)CO2	none
O=S(=O)(NC1c2cccc3cccc(c23)C1N1CCN(CCO)CC1)c1ccccc1 (stereo not drawn)	Lmaj promast 71 (no result: WT yeast gro inh)
Cc1cc(C)c(S(=O)(=O)Nc2ccc[nH]c2=O)c(C)c1	none
